We go through 13 molecules from PubChem BioAssay (Tox21).

Several values for one entry are separate records, joined by “and”; a condition that tells them apart may be missing. Equal entries are not always repeated. Results filed as inconclusive are left out. The source holds several records for some structures; these can differ, active in one and inactive in another. Activity calls are given as the source filed them. Calls come from the whole dose curve; as a rule, active = well fitted curve in the direction sought with a large enough effect in the repeat runs; inconclusive = weak or mixed curves; inactive = no such curve, though single readings can be large; an effect the other way counts as inactive or inconclusive.

Assay [1] in a line: A CellTox Green Cytotoxicity Assay to monitor cytotoxicity in HEK293 cells - 40 hour (AID 1224871). Note: nearly all actives have a fitted effect of over 45% in size. Note: potency is the fitted concentration of half-maximal effect. A digest of the protocol:
(§1)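 HEK293 cells, 600/well, were preincubated 5 hours and then exposed to compounds at 37 C for up to 40 hours. A cell-impermeant cyanine dye staining dead-cell DNA was read by fluorescence at 0, 8, 16, 24, 32 and 40 h time points.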

Assay [2] can be described thus: qHTS RealTime-Glo MT Cell Viability Assay in HEK293 cells - 16 hour (AID 1224872). Note: nearly all actives have a fitted effect of over 50% in size. Note: potency is the fitted concentration of half-maximal effect. In short, it runs like this:
(§2)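 Reads taken at 0, 8, 16, 24, 32 and 40 h from the same wells. HEK293 cells (600/well) carried RealTime-Glo reagents from seeding, with compound added after a 5 h settle at 37 C.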

Assay [3] can be described thus: qHTS RealTime-Glo MT Cell Viability Assay in HepG2 cells - 8 hour (AID 1224873). Note: nearly all actives have a fitted effect of over 55% in size. A digest of the protocol:
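HepG2 cells (600/well) mixed with RealTime-Glo MT reagent, settled 5 h at 37 C/5% CO2 before compound addition. Nonlytic NanoLuc luminescence from viable-cell prosubstrate reduction read repeatedly during 40 h treatment at 37 C.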
For orientation: In qHTS, concentration-response curves come from the screen itself.

The nature of assay [4]: qHTS RealTime-Glo MT Cell Viability Assay in HEK293 cells - 40 hour (AID 1224874). Note: nearly all actives have a fitted effect of over 50% in size. Note: potency is the fitted concentration of half-maximal effect. Particulars: RealTime-Glo luminescence; max response: stronger effect = lower value. In short, it runs like this: (§3)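 600 cells/well were plated with the nonlytic NanoLuc/prosubstrate reagent, pre-incubated 5 h, then given 23 nL of compound in DMSO. Incubation at 37 C for 40 h, with luminescence from viable-cell-reduced substrate read repeatedly from 0 h.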

The nature of assay [5]: A CellTox Green Cytotoxicity Assay to monitor cytotoxicity in HEK293 cells - 24 hour (AID 1224875). Note: series mostly up to about 77 µM; nearly all actives have a fitted effect of over 45% in size. A digest of the protocol:
as §1

Assay [6] in a line: A CellTox Green Cytotoxicity Assay to monitor cytotoxicity in HepG2 cells - 16 hour (AID 1224876). Note: nearly all actives have a fitted effect of over 45% in size. Note: potency is the fitted concentration of half-maximal effect. In short, it runs like this:
(§4)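 HepG2 cells, 600/well, preincubated 5 h with CellTox Green dye, then exposed to Tox21 compounds in DMSO at 37 C for up to 40 h. Dead-cell DNA fluorescence read at the indicated time point.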

Assay [7] can be described thus: qHTS RealTime-Glo MT Cell Viability Assay in HepG2 cells - 32 hour (AID 1224877). Note: nearly all actives have a fitted effect of over 55% in size. In short, it runs like this: (§5)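 HepG2 suspension premixed with RealTime-Glo reagents is plated at 600 cells per well and left 5 h at 37 C/5% CO2. Compounds in DMSO then go in, and bioluminescence reflecting viable cell number is recorded over 40 h.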
The nature of assay [8]: A CellTox Green Cytotoxicity Assay to monitor cytotoxicity in HepG2 cells - 24 hour (AID 1224878). Note: nearly all actives have a fitted effect of over 45% in size. Note: potency is the fitted concentration of half-maximal effect. A digest of the protocol: as §4
The nature of assay [9]: qHTS RealTime-Glo MT Cell Viability Assay in HEK293 cells - 0 hour (AID 1224880). A digest of the protocol: as §3
Assay [10] is described as follows: A CellTox Green Cytotoxicity Assay to monitor cytotoxicity in HEK293 cells - 32 hour (AID 1224881). Note: nearly all actives have a fitted effect of over 40% in size. Note: potency is the fitted concentration of half-maximal effect. A digest of the protocol: as §1
Assay [11] in a line: A CellTox Green Cytotoxicity Assay to monitor cytotoxicity in HepG2 cells - 0 hour (AID 1224882). Note: nearly all actives have a fitted effect of over 35% in size. Note: potency is the fitted concentration of half-maximal effect. In short, it runs like this:
as §4

The nature of assay [12]: A CellTox Green Cytotoxicity Assay to monitor cytotoxicity in HepG2 cells - 32 hour (AID 1224883). Note: nearly all actives have a fitted effect of over 50% in size. Note: potency is the fitted concentration of half-maximal effect. In short, it runs like this: as §4
The nature of assay [13]: qHTS RealTime-Glo MT Cell Viability Assay in HepG2 cells - 16 hour (AID 1224885). Note: nearly all actives have a fitted effect of over 50% in size. A digest of the protocol: as §5
Assay [14] can be described thus: qHTS RealTime-Glo MT Cell Viability Assay in HEK293 cells - 24 hour (AID 1224886). Note: nearly all actives have a fitted effect of over 50% in size. Note: potency is the fitted concentration of half-maximal effect. In short, it runs like this: as §2
Assay [15] can be described thus: qHTS RealTime-Glo MT Cell Viability Assay in HEK293 cells - 8 hour (AID 1224887). Note: nearly all actives have a fitted effect of over 50% in size. Note: potency is the fitted concentration of half-maximal effect. In short, it runs like this: as §3
The nature of assay [16]: A CellTox Green Cytotoxicity Assay to monitor cytotoxicity in HEK293 cells - 16 hour (AID 1224888). Note: nearly all actives have a fitted effect of over 35% in size. A digest of the protocol: as §1
A short description of assay [17]: qHTS RealTime-Glo MT Cell Viability Assay in HepG2 cells - 0 hour (AID 1224889). Note: nearly all actives have a fitted effect of over 50% in size. A digest of the protocol:
as §5

A short description of assay [18]: A CellTox Green Cytotoxicity Assay to monitor cytotoxicity in HepG2 cells - 8 hour (AID 1224890). Note: nearly all actives have a fitted effect of over 45% in size. Note: potency is the fitted concentration of half-maximal effect. In short, it runs like this:
as §4

Assay [19] can be described thus: A CellTox Green Cytotoxicity Assay to monitor cytotoxicity in HepG2 cells - 40 hour (AID 1224879). Note: nearly all actives have a fitted effect of over 40% in size. Note: potency is the fitted concentration of half-maximal effect. In short, it runs like this:
as §4

Assay [20] in a line: A CellTox Green Cytotoxicity Assay to monitor cytotoxicity in HEK293 cells - 8 hour (AID 1224884). Note: nearly all actives have a fitted effect of over 35% in size. Note: potency is the fitted concentration of half-maximal effect. In short, it runs like this: as §1
% is set by controls: 0 for no effect and ±100 for the full control effect.

Consider `CCCCCCCCCCCCO`, for which the Potency in assay [1] is 4.84 µM (active). Further, the Potency entry in assay [2], in assay [3], in assay [5], in assay [6], in assay [7] and in [8] was “inactive” throughout. Moreover, the Potency result in assay [9], in assay [10], in [11], in [12], in assay [13] and in assay [14] was “inactive” in each case. For the same molecule, the Potency entry in [15], in [16], in [17] and in [18] was “inactive” throughout. The max response in assay [4] was -4.3% (inactive) and -1.21% (inactive).
In the case of `CC[C@]12CCCN3CCc4c(n(c5ccccc45)[C@@](O)(C(=O)OC)C1)[C@@H]32`, the Potency result in assay [1], in assay [2], in [3], in [5], in assay [6] and in assay [7] was “inactive” throughout. Further, the Potency result in assay [8], in [19], in assay [9], in [10], in assay [11] and in [12] was “inactive” each time. Besides, the Potency result in assay [13], in assay [14], in [15], in assay [16], in assay [17] and in [18] was “inactive” throughout. Further, the max response in assay [4] is -23.5% (inactive).
Regarding `C=C[Si](OCCOC)(OCCOC)OCCOC`, the Potency result in assay [1], in assay [2], in assay [3], in [5], in assay [6] and in assay [7] was “inactive” throughout. For the same molecule, the Potency result in assay [8], in assay [19], in assay [9], in assay [10], in [11] and in assay [12] was “inactive” each time. Besides, the Potency result in [13], in [15], in assay [16], in [17] and in assay [18] was “inactive” each time. Moreover, the max response in assay [4] was 5.17% (inactive) and 4.57% (inactive).
With `CCCCCCC(C)O` (stereo not drawn), the Potency entry in assay [1], in assay [2], in assay [3], in assay [5], in [6] and in assay [7] was “inactive” throughout. Further, the Potency entry in assay [8], in [10], in assay [11], in [12], in [20] and in [13] was “inactive” in each case. The Potency entry in assay [14], in [15], in assay [16], in assay [17] and in [18] was “inactive” throughout. Further, the max response in assay [4] is 1.85% (inactive) and 4.03% (inactive).
On to `ClC/C=C/CCl`, for which the Potency result in assay [1], in [2], in assay [3], in assay [5], in assay [6] and in assay [8] was “inactive” each time. In addition, the Potency result in assay [9], in [10], in [11], in [12], in [20] and in [13] was “inactive” throughout. Besides, the Potency result in [14], in assay [15], in assay [16], in assay [17] and in assay [18] was “inactive” each time. For the same molecule, in [4], the max response is 18.6% (inactive) and 9.13% (inactive).
Consider `CCC(=O)O[C@H]1[C@H](O[C@@H]2[C@@H](C)[C@H](O[C@H]3C[C@@](C)(OC)[C@@H](O)[C@H](C)O3)[C@@H](C)C(=O)O[C@H](CC)[C@@](C)(O)[C@H](O)[C@@H](C)C(=O)[C@H](C)C[C@@]2(C)O)O[C@H](C)C[C@@H]1N(C)C`, for which the Potency in [1] was 28.9 µM (active) and inactive; in assay [10], 28.9 µM (active) and inactive. Besides, the Potency result in [2], in assay [3], in [6], in assay [7], in assay [8] and in assay [11] was “inactive” in each case. For the same molecule, the Potency result in [12], in assay [13], in [14], in [15], in [16] and in assay [17] was “inactive” in each case. For the same molecule, in [18], the Potency result was “inactive”. Besides, the max response in [4] was -5.5% (inactive).
As to `C=C[C@H]1CN2CC[C@H]1C[C@@H]2[C@@H](O)c1ccnc2ccc(OC)cc12`, the Potency entry in [1], in [3], in assay [5], in assay [6], in [8] and in [9] was “inactive” throughout. The Potency result in [10], in assay [11], in assay [12], in assay [13], in assay [16] and in assay [17] was “inactive” each time. Besides, the Potency result in assay [18] was “inactive”. For the same molecule, the Potency in assay [2] is 42.9 µM (active); in assay [4] it was 48.2 µM (active); in assay [14], 48.2 µM (active); in [15], 42.9 µM (active) and inactive.
Regarding `COc1ccc2nc(N)sc2c1`, the Potency entry in assay [1], in assay [2], in [3], in assay [5], in [6] and in assay [8] was “inactive” throughout. Besides, the Potency result in assay [9], in assay [10], in assay [11], in [12], in [20] and in assay [13] was “inactive” each time. For the same molecule, the Potency entry in [15], in assay [16], in [17] and in assay [18] was “inactive” throughout. Also, the max response in assay [4] is 7.94% (inactive). In addition, the Potency entry in assay [14] was “inactive and 3.09 µM (active)”.
Turning to `O=C(O)c1cc(=O)[nH]c(=O)[nH]1`, the Potency result in [1], in assay [2], in assay [3], in assay [5], in assay [6] and in assay [8] was “inactive” in each case. Moreover, the Potency entry in [19], in [9], in assay [10], in assay [11], in [12] and in assay [20] was “inactive” each time. Further, the Potency entry in assay [13], in assay [14], in assay [15], in [16], in assay [17] and in assay [18] was “inactive” each time. In addition, in [4], the max response is 10.8% (inactive) and 0.747% (inactive).
`[Na+]`: the Potency entry in [1], in assay [2], in assay [3], in [5], in [6] and in assay [8] was “inactive” in each case. The Potency entry in [9], in [10] and in [18] was “inactive” in each case. In addition, in [4], the max response is 3.11% (inactive) and 3.69% (inactive).
With `Cc1ccc(/C(=C\CN2CCCC2)c2ccccn2)cc1`, the Potency result in [1], in assay [3], in [5], in assay [6], in [7] and in assay [8] was “inactive” each time. The Potency entry in [19], in assay [9], in assay [10], in [11], in assay [12] and in assay [20] was “inactive” each time. Also, the Potency entry in assay [13], in [14], in assay [15], in assay [16], in [17] and in assay [18] was “inactive” in each case. For the same molecule, the max response in assay [4] was -3.85% (inactive).
Take `NC[C@H](O)c1ccc(O)c(O)c1`: the Potency entry in [1], in assay [2], in [3], in assay [5], in [6] and in assay [8] was “inactive” each time. Besides, the Potency entry in assay [19], in assay [10], in [11], in assay [12], in assay [20] and in assay [13] was “inactive” each time. The Potency entry in assay [15], in [16], in assay [17] and in [18] was “inactive” in each case. For the same molecule, in [4], the max response was -0.0212% (inactive) and 2.99% (inactive).
Regarding `COc1cc([C@H]2Oc3cc([C@H]4Oc5cc(O)cc(O)c5C(=O)[C@@H]4O)ccc3O[C@@H]2CO)ccc1O`, the Potency entry in assay [1] is “inactive and 16.9 µM (active)”; in [6], “inactive and 21.3 µM (active)”; in [8], “inactive and 21.3 µM (active)”; in [19], “inactive and 21.3 µM (active)”; in assay [10], “inactive and 15.1 µM (active)”; in assay [11] it was “inactive and 21.3 µM (active)”. Besides, the Potency result was “inactive and 21.3 µM (active)” in assay [12]; “inactive and 16.9 µM (active)” in assay [20]; “inactive and 23.9 µM (active)” in [18]. Further, the Potency entry in assay [2], in [3], in [7], in assay [13], in assay [15] and in assay [17] was “inactive” each time. For the same molecule, the max response in [4] was -16.5% (inactive).
